Experimental findings from PubChem BioAssay (Tox21) are described below.

Experiment [1] can be described thus: qHTS assay to identify aromatase inhibitors - cell viability counter screen (AID 743084).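 Note: cells stimulated with testosterone during compound exposure; nearly all actives have a fitted effect of over 55% in size.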
In experiment [2] the target is Aryl hydrocarbon receptor (Homo sapiens) (UniProt P35869). In words: qHTS assay to identify small molecule that activate the aryl hydrocarbon receptor (AhR) signaling pathway (AID 743085).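 For activation: HG2L7.5c1 human HepG2 liver cells with stably integrated DRE-driven firefly reporter; series mostly up to about 70 µM.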 Note: nearly all actives have a fitted effect of over 15% in size. Note: potency is the fitted concentration of half-maximal effect. The method, boiled down: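 Compounds were tested in HepG2 hepatocellular carcinoma cells harbouring a stably integrated luciferase gene under control of 20 DREs. Increased reporter signal after 24 h treatment at 37C was taken as AhR activation.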

Experiment [3] is described as follows: qHTS assay to identify small molecule that activate the aryl hydrocarbon receptor (AhR) signaling pathway - cell viability counter screen (AID 743086).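 Note: HepG2 liver cells carrying the AhR DRE luciferase reporter; series mostly up to about 70 µM; nearly all actives have a fitted effect of over 45% in size.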 The method, boiled down: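 HepG2-AhR-luc (HG2L7.5c1) cells, 4000/well, treated 24 h at 37 C with compound; viability measured as CellTiter-Fluor fluorescence after 30 min in the same wells as the luciferase read.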
Background: qHTS replaces the single test concentration by a dilution series.

Experiment [4] has as its target Peroxisome proliferator-activated receptor gamma (Homo sapiens) (UniProt P37231). In words: qHTS assay to identify small molecule agonists of the peroxisome proliferator-activated receptor gamma (PPARg) signaling pathway (AID 743094; active = well fitted activation curve with a large enough effect in the signal ratio in the repeat runs, not every such curve was filed as active; the % refers to the signal ratio). The method, boiled down: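 HEK293H PPARg-bla cells, 5 h settle at 37C/5% CO2; compound (DMSO) 17 h, 37C; B/G FRET substrate 1 h RT; fluorescence intensity read-out. qHTS format.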

Experiment [5] is described as follows: qHTS assay to identify small molecule antagonists of the peroxisome proliferator-activated receptor gamma (PPARg) signaling pathway - cell viability counter screen (AID 743194). Note: nearly all actives have a fitted effect of over 55% in size. In short, it runs like this:
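Cytotoxicity counter screen in PPARg-bla HEK293H cells, same wells as reporter assay. Compounds plus 50 nM rosiglitazone (final) for 17 h at 37 C, then viability read by CellTiter-Glo luminescence.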

The nature of experiment [6]: qHTS assay for small molecule agonists of the antioxidant response element (ARE) signaling pathway (AID 743202; active = well fitted activation curve with a large enough effect in the signal ratio in the repeat runs, not every such curve was filed as active; the % refers to the signal ratio; note: potency is the fitted concentration of half-maximal effect). The method, boiled down:
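HepG2 ARE-bla reporter line, 2,000 cells/well; 5 h preincubation 37 C/5% CO2; compound (DMSO) 16 h 37 C; B/G FRET substrate 2 h RT; fluorescence intensity.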

The nature of experiment [7]: qHTS assay for small molecule agonists of the antioxidant response element (ARE) signaling pathway - cell viability counter screen (AID 743203; calls by dose curve; note: nearly all actives have a fitted effect of over 55% in size). The method, boiled down:
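Luminescence read-out (CellTiter-Glo, 30 min at room temperature) measured cell viability in the same wells as the ARE beta-lactamase reporter. HepG2 ARE-bla cells were treated with compounds for 16 hrs at 37C/5% CO2.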

Experiment [8] is described as follows: qHTS assay for small molecule activators of the heat shock response signaling pathway - cell viability counter screen (AID 743209). Note: nearly all actives have a fitted effect of over 50% in size. In short, it runs like this: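 HSE-bla HeLa; 1500 cells/well; overnight 37 C, 5% CO2; compound 5 h 37 C; LiveBLAzer B/G substrate 2.5 h RT; CellTiter-Glo 30 min RT; luminescence.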
Experiment [9] in a line: qHTS assay for small molecule activators of the heat shock response signaling pathway (AID 743210; active = well fitted activation curve with a large enough effect in the signal ratio in the repeat runs, with a control signal flat, not every such curve was filed as active; the % refers to the signal ratio; note: series mostly up to about 63 µM). The method, boiled down: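 Beta-lactamase reporter read-out: FRET substrate fluorescence after 2.5 h at RT, following 5 h compound treatment at 37 C of HeLa cells carrying HSE-driven bla reporter; quantitative HTS format.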
Experiment [10] in a line: qHTS assay to identify small molecule agonists of the peroxisome proliferator-activated receptor delta (PPARd) signaling pathway - cell viability counter screen (AID 743211). Note: nearly all actives have a fitted effect of over 55% in size. The method, boiled down: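 Counter screen for cytotoxicity run in parallel with the PPARd reporter screen. Beta-lactamase reporter HEK293H cells exposed to compounds 17 h; ATP-based CellTiter-Glo luminescence quantified viability.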

Experiment [11] deals with Peroxisome proliferator-activated receptor delta (Homo sapiens) (UniProt Q03181). In words: qHTS assay to identify small molecule agonists of the peroxisome proliferator-activated receptor delta (PPARd) signaling pathway (AID 743212; calls by dose curve). In short, it runs like this:
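Read-out: beta-lactamase FRET fluorescence after 2 h room-temperature incubation with LiveBLAzer B/G substrate. Cells were HEK293H carrying a UAS-bla reporter for PPARd, treated at 37 C with DMSO-dissolved compounds.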

Experiment [12] has as its target Bile acid receptor (Homo sapiens) (UniProt Q96RI1). In words: qHTS assay to identify small molecule antagonists of the farnesoid-X-receptor (FXR) signaling pathway (AID 743217; active = well fitted inhibition curve with a large enough effect in the signal ratio in the repeat runs, not every such curve was filed as active; the % refers to the signal ratio). The method, boiled down:
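Read-out: beta-lactamase FRET fluorescence (LiveBLAzer B/G substrate, 2 h, room temperature) in GeneBLAzer FXR-UAS-bla HEK 293T cells. Compounds were co-dosed with 50 uM chenodeoxycholic acid (final) and incubated 16 h at 37 °C.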

The nature of experiment [13]: qHTS assay to identify small molecule agonists of the farnesoid-X-receptor (FXR) signaling pathway - cell viability counter screen (AID 743218). Note: nearly all actives have a fitted effect of over 45% in size. The method, boiled down:
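Luminescence from CellTiter-Glo, read after 30 min at RT, reports viability of GeneBLAzer FXR-UAS-bla HEK 293T cells treated 16 h with compounds in the wells used for the beta-lactamase reporter.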

Experiment [14] addresses Bile acid receptor (Homo sapiens) (UniProt Q96RI1). In words: qHTS assay to identify small molecule agonists of the farnesoid-X-receptor (FXR) signaling pathway (AID 743220; active = well fitted activation curve with a large enough effect in the signal ratio in the repeat runs, not every such curve was filed as active; the % refers to the signal ratio). The method, boiled down:
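FXR-UAS-bla HEK 293T cells carrying a UAS-driven beta-lactamase reporter were plated for 5 h at 37C/5% CO2, then exposed to DMSO-dissolved Tox21 10K compounds for 16 h at 37C. A LiveBLAzer B/G FRET substrate was loaded for 2 h at room temperature before fluorescence reading.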

A short description of experiment [15]: qHTS assay to identify small molecule antagonists of the farnesoid-X-receptor (FXR) signaling pathway - cell viability counter screen (AID 743221; active = well fitted cell-killing curve with a large enough effect in the repeat runs, not every such curve was filed as active; note: nearly all actives have a fitted effect of over 50% in size). The method, boiled down: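 Multiplexed counter screen: viability of FXR-bla HEK 293T cells under agonist stimulation by chenodeoxycholic acid (50 uM, final) and test compound for 16 h at 37 C, measured by CellTiter-Glo luminescence in the reporter wells.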

Experiment [16] addresses Vitamin D3 receptor (Homo sapiens) (UniProt P11473). In words: qHTS assay to identify small molecule agonists of the vitamin D receptor (VDR) signaling pathway (AID 743222; calls by dose curve). In short, it runs like this:
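Beta-lactamase reporter readout (LiveBLAzer B/G FRET, 2 h RT) in VDR-bla cells after 16 h compound treatment at 37C, 5% CO2; cells pre-incubated 4 h before pin transfer of DMSO solutions.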

The target is the same in experiment [17]. In words: qHTS assay to identify small molecule antagonists of the vitamin D receptor (VDR) signaling pathway (AID 743223; active = well fitted inhibition curve with a large enough effect in the signal ratio in the repeat runs, not every such curve was filed as active; the % refers to the signal ratio). In short, it runs like this:
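Cells carrying a VDR-driven beta-lactamase reporter (VDR-bla) were co-treated with compound and 3 nM final 1alpha,25-dihydroxyvitamin D3 for 16 h at 37C; reporter activity was measured as FRET substrate fluorescence after 2 h at room temperature.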

The target in experiment [18] is Peroxisome proliferator-activated receptor gamma (Homo sapiens) (UniProt P37231). In words: qHTS assay to identify small molecule antagonists of the peroxisome proliferator-activated receptor gamma (PPARg) signaling pathway (AID 743191; calls by dose curve; note: series mostly up to about 63 µM; nearly all actives have a fitted effect of over 30% in size). The method, boiled down:
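GeneBLAzer PPARg UAS-bla HEK293H cells, 5 h post-plating, exposed to compounds 17 h at 37C. LiveBLAzer B/G FRET substrate added for 1 h at room temperature; beta-lactamase reporter read by fluorescence intensity.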

Experiment [19] is described as follows: qHTS assay to identify small molecule antagonists of the peroxisome proliferator-activated receptor delta (PPARd) signaling pathway - cell viability counter screen (AID 743213). Note: nearly all actives have a fitted effect of over 50% in size. In short, it runs like this: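 Viability counter-screen, qHTS format: PPARd-bla HEK293H, L165041 300 nM final, 17 h compound exposure at 37 C, CellTiter-Glo luminescence after 30 min RT.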

The target of experiment [20] is Peroxisome proliferator-activated receptor delta (Homo sapiens) (UniProt Q03181). In words: qHTS assay to identify small molecule antagonists of the peroxisome proliferator-activated receptor delta (PPARd) signaling pathway (AID 743215; active = well fitted inhibition curve with a large enough effect in the signal ratio in the repeat runs, not every such curve was filed as active; the % refers to the signal ratio;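 note: cells stimulated with agonist L165041 at 300 nM final during compound exposure; series mostly up to about 62 µM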). In short, it runs like this:
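HEK293H GeneBLAzer PPARd UAS-bla reporter cells; cpd + L165041 300 nM final, 17 h 37 C; LiveBLAzer B/G FRET substrate 2 h RT; fluorescence intensity read-out. Antagonist mode.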

Inconclusive results are not listed. Active and inactive are the calls of the source. Unless noted, calls come from the whole dose curve; as a rule, active = well fitted curve in the direction sought with a large enough effect in the repeat runs; inconclusive = weak or mixed curves; inactive = no such curve, though single readings can be large; an effect the other way counts as inactive or inconclusive.

Sequence of Aryl hydrocarbon receptor (Homo sapiens) (P35869 whole entry, looked up): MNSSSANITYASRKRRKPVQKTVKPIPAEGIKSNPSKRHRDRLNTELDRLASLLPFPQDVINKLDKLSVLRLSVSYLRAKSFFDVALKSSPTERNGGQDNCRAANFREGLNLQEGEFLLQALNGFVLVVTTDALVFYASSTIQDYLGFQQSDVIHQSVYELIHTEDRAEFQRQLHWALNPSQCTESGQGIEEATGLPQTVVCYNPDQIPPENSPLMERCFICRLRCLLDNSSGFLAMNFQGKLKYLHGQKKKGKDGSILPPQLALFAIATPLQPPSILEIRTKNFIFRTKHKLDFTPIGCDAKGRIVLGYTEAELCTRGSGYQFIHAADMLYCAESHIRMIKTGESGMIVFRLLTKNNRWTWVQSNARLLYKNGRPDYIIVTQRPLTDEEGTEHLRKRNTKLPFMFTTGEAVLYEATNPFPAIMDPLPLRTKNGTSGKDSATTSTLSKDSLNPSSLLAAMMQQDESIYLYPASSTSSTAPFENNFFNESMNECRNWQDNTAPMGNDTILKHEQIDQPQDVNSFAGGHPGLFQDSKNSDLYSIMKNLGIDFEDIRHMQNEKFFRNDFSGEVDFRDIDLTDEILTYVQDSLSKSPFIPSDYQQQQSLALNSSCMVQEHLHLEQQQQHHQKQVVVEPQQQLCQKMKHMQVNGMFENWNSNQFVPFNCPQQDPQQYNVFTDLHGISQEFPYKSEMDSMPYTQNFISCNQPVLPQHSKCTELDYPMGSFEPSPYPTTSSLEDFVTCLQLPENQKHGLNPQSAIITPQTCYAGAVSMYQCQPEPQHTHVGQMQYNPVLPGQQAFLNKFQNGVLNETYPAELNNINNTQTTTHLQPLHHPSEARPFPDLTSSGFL
Sequence of Peroxisome proliferator-activated receptor gamma (Homo sapiens) (P37231 whole entry, looked up): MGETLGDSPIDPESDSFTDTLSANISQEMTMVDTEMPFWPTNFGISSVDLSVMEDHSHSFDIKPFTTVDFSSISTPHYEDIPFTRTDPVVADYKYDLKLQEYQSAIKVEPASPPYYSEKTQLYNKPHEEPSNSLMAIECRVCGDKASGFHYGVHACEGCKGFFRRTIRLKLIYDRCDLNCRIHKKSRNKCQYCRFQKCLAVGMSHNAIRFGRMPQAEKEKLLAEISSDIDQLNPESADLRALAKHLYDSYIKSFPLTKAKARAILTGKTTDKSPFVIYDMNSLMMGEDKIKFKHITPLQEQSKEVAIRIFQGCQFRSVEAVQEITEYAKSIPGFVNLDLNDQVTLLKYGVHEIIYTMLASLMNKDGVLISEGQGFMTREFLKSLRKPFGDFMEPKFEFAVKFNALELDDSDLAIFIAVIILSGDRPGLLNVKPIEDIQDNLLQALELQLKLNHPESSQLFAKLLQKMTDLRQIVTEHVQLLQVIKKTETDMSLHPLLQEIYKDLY
Sequence of Vitamin D3 receptor (Homo sapiens) (P11473 whole entry, looked up): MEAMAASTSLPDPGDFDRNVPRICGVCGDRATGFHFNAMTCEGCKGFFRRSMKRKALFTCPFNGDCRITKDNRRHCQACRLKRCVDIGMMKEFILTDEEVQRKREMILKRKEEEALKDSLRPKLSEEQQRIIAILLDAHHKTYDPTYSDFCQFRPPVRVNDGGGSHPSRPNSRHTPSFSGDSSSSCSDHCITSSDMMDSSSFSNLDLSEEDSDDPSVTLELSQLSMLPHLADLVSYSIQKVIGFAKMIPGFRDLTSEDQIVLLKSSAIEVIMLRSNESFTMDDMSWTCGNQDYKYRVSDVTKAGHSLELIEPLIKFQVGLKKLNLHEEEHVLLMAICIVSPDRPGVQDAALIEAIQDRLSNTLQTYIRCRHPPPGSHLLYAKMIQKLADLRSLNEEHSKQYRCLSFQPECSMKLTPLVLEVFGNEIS
Sequence of Peroxisome proliferator-activated receptor delta (Homo sapiens) (Q03181 whole entry, looked up): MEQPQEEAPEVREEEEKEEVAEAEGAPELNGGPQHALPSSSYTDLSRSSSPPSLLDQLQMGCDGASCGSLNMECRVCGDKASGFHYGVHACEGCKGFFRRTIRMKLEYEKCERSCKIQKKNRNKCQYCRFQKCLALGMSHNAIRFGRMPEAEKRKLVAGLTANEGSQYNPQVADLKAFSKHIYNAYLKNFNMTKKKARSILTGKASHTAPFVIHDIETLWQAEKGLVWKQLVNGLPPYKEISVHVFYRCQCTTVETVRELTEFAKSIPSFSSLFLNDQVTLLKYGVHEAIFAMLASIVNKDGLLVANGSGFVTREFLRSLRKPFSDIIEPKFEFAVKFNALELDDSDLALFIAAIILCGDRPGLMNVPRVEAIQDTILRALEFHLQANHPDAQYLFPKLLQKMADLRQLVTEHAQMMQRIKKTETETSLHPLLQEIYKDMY
Sequence of Bile acid receptor (Homo sapiens) (Q96RI1 whole entry, looked up): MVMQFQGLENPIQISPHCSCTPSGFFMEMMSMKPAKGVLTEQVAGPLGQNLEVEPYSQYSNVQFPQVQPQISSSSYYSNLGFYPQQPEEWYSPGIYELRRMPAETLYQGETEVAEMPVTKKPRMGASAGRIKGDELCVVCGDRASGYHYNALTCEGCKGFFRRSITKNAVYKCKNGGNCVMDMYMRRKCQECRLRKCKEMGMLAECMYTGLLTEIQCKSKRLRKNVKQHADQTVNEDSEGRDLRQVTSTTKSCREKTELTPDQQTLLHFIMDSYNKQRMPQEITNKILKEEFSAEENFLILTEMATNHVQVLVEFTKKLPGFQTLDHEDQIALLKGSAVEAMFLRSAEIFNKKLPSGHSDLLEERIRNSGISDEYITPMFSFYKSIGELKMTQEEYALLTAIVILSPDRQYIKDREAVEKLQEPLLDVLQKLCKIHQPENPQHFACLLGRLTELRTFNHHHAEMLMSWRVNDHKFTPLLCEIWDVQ

In the case of `Nc1ncnc2c1ncn2[C@H]1CC[C@@H](CO)O1`, the Potency entry in [1], in [2], in experiment [3], in experiment [4], in experiment [5] and in experiment [6] was “inactive” throughout. Besides, the Potency entry in [7], in experiment [8], in experiment [9], in experiment [10], in experiment [11] and in [12] was “inactive” each time. The Potency result in [13], in [14], in [15], in [16] and in experiment [17] was “inactive” each time.

With `CC(CN(C)C)C(C)(O)Cc1ccc(Cl)cc1` (stereo not given), the Potency result in [1], in experiment [2], in experiment [3], in [18], in [5] and in experiment [6] was “inactive” throughout. The Potency result in experiment [7], in [8], in experiment [10], in experiment [11], in [15] and in experiment [16] was “inactive” throughout. In addition, the Potency result in experiment [17] is “inactive”.

Take `CN1C(=O)c2ccccc2C1=O`: the Potency entry in experiment [1], in experiment [2], in experiment [3], in [4] and in experiment [7] was “inactive” each time.

In the case of `CC(C)=CC(=O)C=C(C)C`, the Potency entry in [1], in experiment [2], in experiment [3], in [4], in experiment [5] and in experiment [7] was “inactive” in each case. In addition, the Potency result in experiment [8], in [9], in experiment [10], in experiment [11], in experiment [19] and in experiment [20] was “inactive” each time. Further, the Potency result in [12], in experiment [13], in experiment [14], in experiment [15] and in [17] was “inactive” throughout.

For the molecule `O=C(OC(=O)c1ccccc1)c1ccccc1`, the Potency result in experiment [1], in experiment [2], in experiment [3], in experiment [18], in experiment [5] and in experiment [6] was “inactive” throughout. The Potency result in [7], in [8], in experiment [9], in experiment [10], in experiment [11] and in experiment [20] was “inactive” in each case. Moreover, the Potency result in experiment [13], in experiment [15] and in [16] was “inactive” each time.

As to `CCCCCCCCCCC(=O)O`, the Potency result in experiment [1], in [2], in [3], in experiment [18], in experiment [5] and in [7] was “inactive” throughout. Moreover, the Potency result in experiment [8], in [9], in experiment [10], in [20], in experiment [13] and in [15] was “inactive” each time.

`CC/C=C1/OC(=O)c2ccccc21`: the Potency entry in experiment [1], in experiment [2], in [3], in experiment [4], in experiment [5] and in [6] was “inactive” in each case. Moreover, the Potency entry in experiment [7], in experiment [8], in experiment [9], in experiment [10], in [11] and in [19] was “inactive” throughout. Moreover, the Potency result in [20], in experiment [13], in experiment [15], in experiment [16] and in [17] was “inactive” in each case.

As to `C=CCc1ccccc1OCC(O)CNC(C)C` (stereo not given), the Potency entry in [1], in experiment [2], in [3], in experiment [4], in experiment [5] and in experiment [7] was “inactive” each time. Moreover, the Potency entry in experiment [9], in experiment [10], in experiment [11], in [19], in experiment [20] and in experiment [15] was “inactive” each time. Also, the Potency result in experiment [16] and in [17] was “inactive” in each case.

`O=C1C(=O)c2ccccc2C(O)=C1C1CCC(c2ccc(Cl)cc2)CC1` (stereo not given): the Potency entry in experiment [1], in experiment [3], in experiment [4], in experiment [8], in [19] and in experiment [12] was “inactive” each time. Moreover, the Potency entry in [14] and in experiment [17] was “inactive” each time. The Potency was 4.03 µM (active) in experiment [2] and 6.68 µM (active) in experiment [6].
